Screening data (PubChem)
CHRM1 agonist: human M1 muscarinic receptor agonists, primary screen, Fluo-8 calcium fluorescence, CHO-K1 cells, HTS | Muscarinic acetylcholine receptor M1 (Homo sapiens), P11229 | CHO-K1 hM1, agonist mode; 0% DMSO, 100% acetylcholine EC100 | activation, % at 3 µM | hit rate 0.33% among 360,000;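 active means activation above the run's mean compound activation plus 3 SD, cut at about 16% in these data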;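 further: peak over basal fluorescence ratio within a 140 s kinetic read after compound addition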
M4 PAM: human M4 muscarinic receptor positive allosteric modulators, primary screen, CHO-K1 cells, Fluo-8 calcium fluorescence. Muscarinic acetylcholine receptor M4 (Homo sapiens), P08173. activation, % at 3 µM. CHO-K1 hM4/Gqi5, ACh EC20; 0% = ACh EC20, 100% = maximal ACh. hit rate 0.4% among 360,000;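 active means activation above its plate's cutoff, the mean activation of sample wells plus 3 SD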
Target sequence (P08173 whole entry, looked up): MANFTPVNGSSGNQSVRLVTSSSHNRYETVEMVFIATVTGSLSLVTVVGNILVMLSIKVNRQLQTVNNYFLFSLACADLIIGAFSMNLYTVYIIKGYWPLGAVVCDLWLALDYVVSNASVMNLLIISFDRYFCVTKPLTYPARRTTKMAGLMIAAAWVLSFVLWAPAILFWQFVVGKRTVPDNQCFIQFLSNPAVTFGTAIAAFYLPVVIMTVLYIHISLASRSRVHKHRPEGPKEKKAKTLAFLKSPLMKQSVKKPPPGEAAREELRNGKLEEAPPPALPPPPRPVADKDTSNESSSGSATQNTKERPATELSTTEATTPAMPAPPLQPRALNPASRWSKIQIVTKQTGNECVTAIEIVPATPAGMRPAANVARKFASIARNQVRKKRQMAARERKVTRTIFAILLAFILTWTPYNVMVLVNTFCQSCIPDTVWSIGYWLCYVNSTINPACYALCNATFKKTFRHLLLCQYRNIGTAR
M4 antag: human M4 muscarinic receptor antagonists, primary screen, CHO cells, Fluo-8 calcium fluorescence. Muscarinic acetylcholine receptor M4 (Homo sapiens), P08173. CHO-hM4 cells, ACh EC80. inhibition, % at 3 µM. hit rate 0.73% among 360,000;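 active means inhibition above its plate's cutoff, the mean inhibition of sample wells plus 3 SD, cut at about 27% in these data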;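 further: 0% = acetylcholine EC80 with DMSO and 100% = DMSO without agonist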
M1 antag: human M1 muscarinic receptor antagonists, primary screen, CHO-K1 cells, Fluo-8 calcium fluorescence, 1536-well; CHO-K1 hM1, ACh EC80 antagonist; Muscarinic acetylcholine receptor M1 (Homo sapiens), P11229; hit rate 1.3% among 360,000; inhibition, % at 3 µM; AID 588852, 2011;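 active means percent inhibition above its own plate's cutoff, namely the mean of that plate's compound wells plus 3 SD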;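 further: peak over basal fluorescence ratio during 140 s after agonist addition; 0% = ACh EC80 plus DMSO and 100% = DMSO alone without agonist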
M1 PAM: human M1 muscarinic receptor positive allosteric modulators, primary screen, CHO-K1 cells, Fluo-8 calcium fluorescence, 1536-well; activation, % at 3 µM; Muscarinic acetylcholine receptor M1 (Homo sapiens), P11229; hit rate 0.088% among 360,000; CHO-K1 hM1, ACh EC20; 0% = ACh EC20, 100% = maximal ACh; in the data active means activation above about 19%, passing the limit was not always enough
M4 ag: human M4 muscarinic receptor agonists, primary screen, CHO-K1 cells, Fluo-8 calcium fluorescence | CHO-K1 hM4/Gqi5; vehicle 0%, full acetylcholine response 100% | activation, % at 3 µM | hit rate 0.14% among 360,000;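 active means activation above the run mean over all test wells plus 3 SD, cut at about 32% in these data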;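 further: peak over basal fluorescence ratio per well then scaled between controls; 0% = DMSO wells and 100% = acetylcholine at EC100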
* marks the source's active call; other numbers are inactive results. Rows were chosen to be rich in hits. Some 2.2% of all compounds tested hit in one or more screens of this group.

SMILES	CHRM1 agonist	M4 PAM	M4 antag	M1 antag	M1 PAM	M4 ag
CC1(C)CC(NC(=O)c2cc(S(=O)(=O)N3CCOCC3)c(Cl)cc2Cl)CC(C)(C)N1	1	17	-13	-25	31*	1
O=C(CNC(=O)c1ccc(Br)o1)NCCc1ccc(F)cc1	-3	0	5	26	-8	0
COc1ccc(C(CNC(=O)C(C)(C)Oc2ccc(Cl)cc2)N2CCCC2)cc1 (stereo not given)	-8	2	-8	-1	-2	3
Cc1ccc(S(=O)(=O)N(C)C)cc1NC(=O)C(C)N(C)Cc1sccc1C (stereo not given)	-2	-15	11	9	-9	6
CCN(CC)C1CCN(C(=O)c2ccc(OC3CCN(CCc4ccccc4)CC3)cc2)C1 (stereo not given)	-6	-15	15	62*	-22	2
CCOC(=O)N1CCN(C(=S)Nc2cccc(C)c2)CC1	19*	-1	-3	-2	-1	-1
Cc1ccc(C)c(S(=O)(=O)N2CCCC2CNC(=O)C(=O)NCCc2ccccc2)c1 (stereo not given)	0	-8	8	31*	-12	25
CCC(C)c1ccc(OCC(=O)O)cc1 (stereo not given)	-2	2	-5	-7	7	0
CCOC(=O)N1CCN(C(=O)CCCCCn2c(=S)[nH]c3cc4c(cc3c2=O)OCO4)CC1	-8	-2	7	-3	4	-1
COc1ccccc1C(CNC(=O)C(C)Oc1ccc(Br)cc1)N1CCCC1 (stereo not given)	-6	-6	1	31*	-22	0
Cc1cc(N2CCOCC2)nc2ccc(NC(=O)C3CCC(C)CC3)cc12 (stereo not given)	-3	4	-11	-5	4	1
CC(C)CC(NC=C1C(=O)OC(C)(C)OC1=O)C(=O)O (stereo not given)	1	21*	-1	-1	5	0
Cc1cc(C)c(-c2csc(NC(=O)C3=COCCO3)n2)c(C)c1	-4	-7	-12	-3	-1	3
OC(CCN1CCCCC1)(c1ccccc1)c1ccccc1	-7	-18	100*	99*	-27	1
CC1=C(C)CC(C(=O)NC2CCN(C(C)C)CC2)C(C(=O)O)C1 (stereo not given)	-6	-13	24	50*	-22	1
Cc1noc(C)c1C(=O)OCC(=O)NC1CC1	0	-5	12	14*	-6	0
COc1ccc(C(CNC(=O)CSc2ccccc2C)N(C)C)cc1 (stereo not given)	-12	-3	-9	-15	1	1
CCOC(=O)c1cnc(-n2nc(C)cc2C)nc1Nc1cccc(C(=O)O)c1	-5	22	-14	-9	7	0
O=C(c1cccc(F)c1)N1CCCN(C(=O)c2cccc(F)c2)CC1	-6	1	-9	-16	11	0
Cc1oc2c(O)c(O)ccc2c(=O)c1-c1ccc(Cl)cc1	-3	0	-3	-9	5	-1
CCOc1ccccc1CN1CCN(CC2=Cc3cc(OC)ccc3OC2)CC1CCO (stereo not given)	-7	-19	-4	34*	-19	4
CSCC[C@H](NC(=O)C1CCN(S(=O)(=O)c2ccccc2)CC1)C(=O)NC1CC1	-6	2	10	-4	1	1
CN(C)CCCOC(=O)c1ccccc1Cl	-4	-2	7	19	-13	2
Cc1cccc(NC(=O)c2cc(-c3cc(C)c(C)cc3O)n[nH]2)c1	-2	-1	-5	-11	11	9
Cn1ccc2c(N3c4ccccc4CCc4ccccc43)cc3c(c21)C1CCC3O1 (stereo not given)	-5	5	-5	-7	0	0
SMILES	CHRM1 agonist	M4 PAM	M4 antag	M1 antag	M1 PAM	M4 ag
Cn1c(CN2CCCC2)nc2cc(NC(=O)c3ccco3)ccc21	-7	-4	10	0	2	0
CC(C)Nc1ccc(C(CC(N)=O)NC(=O)Cc2ccc(Cl)cc2)cc1[N+](=O)[O-] (stereo not given)	-2	7	2	-5	4	1
NS(=O)(=O)c1ccc(CCNC(=O)c2ccc(C#CC3(O)CCCCC3)cc2)cc1	0	-11	21	38*	-22	13
Cc1ccccc1NC(=O)NCCCN1CCN(C2CCCCC2)CC1	-2	-4	-1	-10	-4	0
CCN(CC)CCCNS(=O)(=O)c1ccc(OC)cc1	-7	4	2	-7	4	0
COc1cc(CNC(=O)C2CCCC2)cc(OC)c1OC	1	5	-16	-26	27*	3
CC(=O)Nc1ccccc1OCC(=O)c1cc(C)n(Cc2cccs2)c1C	1	-8	22	32*	-10	12
CCN(CC)CCSc1nc2ccccc2n1Cc1ccccc1	-9	-17	36*	90*	-30	2
COc1cccc(Nc2nc(C(N)CO)cs2)n1 (stereo not given)	-4	0	-1	-1	-1	1
CC1CCC(C(C)C)C(OC(=O)COC(=O)c2ccc(N)cc2)C1 (stereo not given)	-8	5	6	-5	7	1
O=C(N/N=C/c1ccc(OCc2ccc(F)cc2)cc1)c1ccccc1	-3	20*	-7	0	5	2
CCN(CC)CCOC(=O)C(Cc1cccc2ccccc12)CC1CCCO1 (stereo not given)	-9	-17	11	45*	-25	2
COc1ccc(C2Nc3cc(OC)ccc3-n3cccc32)cc1 (stereo not given)	-7	17*	-19	-13	7	2
COc1cccc(N2CCN(c3ccc([N+](=O)[O-])cn3)CC2)c1	-4	17*	-1	-16	8	1
CC1=C(C(=O)NCc2ccc3c(c2)OCO3)C2(CCC(C)CC2)OC1=O (stereo not given)	-3	-18	60*	-2	-1	4
Cc1cccc(C)c1NC(=O)COC(=O)c1c2c(nc3ccccc13)/C(=C\c1ccc3c(c1)OCO3)CCC2	42*	-22	37*	32	-16	88*
COc1ccccc1/C=C/CN1CCC(Oc2ccc(C(=O)N3CCCCC3)cc2)CC1	-5	-15	26	23	-12	2
CSC(=S)N/N=C/c1ccc(Br)cc1	-4	23*	-16	-11	12	2
COc1cc(-c2cc(NC=O)c3ncc(-c4cccc(C(F)(F)F)c4)n3c2)cc(OC)c1OC	1	10	0	-6	14	3
CCOC(=O)C1CCCN(C(=O)CCn2nnnc2CN2CCOCC2)C1 (stereo not given)	32*	8	0	17	-13	1
Cc1cccc(N(C)C(=O)C2CCCN2S(=O)(=O)c2cccc3nsnc23)c1 (stereo not given)	-2	9	29*	-26	3	0
